Potency data for 40 compounds are collected here from PubChem BioAssay (NCATS).

The structures appear in SMILES notation. Inconclusive results are not listed. Entries that show only a call come without a potency. The source made the active and inactive calls. Unless noted, calls come from the whole dose curve.
Potency is the fitted concentration of half-maximal effect.

System in the first assay: not listed separately
Description: qHTS for Inhibitors of the Functional Ribonucleoprotein Complex (vRNP) of Lymphocytic Choriomeningitis Arenaviruses (LCMV): Viability assay - alamar blue signal for LCMV Primary Screen (AID 1347085; calls by dose curve; tested in HEK293 reporter line; note: nearly all actives have a fitted effect of over 80% in size). As to conditions: alamar blue viability counter-screen, LCMV vRNP screen cells; series mostly up to 57.5 µM. (In general: In qHTS, concentration-response curves come from the screen itself.)
As for `CC(C)CC(=O)O`, the Potency result is “inactive”.

`CC(O)[C@H]1CC[C@H]2[C@@H]3CC[C@H]4C[C@@H](O)CC[C@]4(C)[C@H]3C(=O)C[C@]12C` (stereo not given in full): the Potency entry was “inactive”.

On to `C=C1C[C@H](O)[C@@H]2[C@H](OC(=O)[C@H]2C)[C@H]2[C@H](C)[C@@H](O)C[C@@H]12`, for which the Potency result is “inactive”.

For `COc1ccc2[nH]c3c(c2c1)CCNC3C` (stereo not given), the Potency entry is “inactive”.

With `CCCCC(C)/C=C(C)/C=C(\C)C(=O)NC1=CC(O)(/C=C/C=C/C=C/C(=O)NC2=C(O)CCC2=O)C2OC2C1=O` (stereo not given), the Potency result is “inactive”.

Consider `COc1c2c(nc3occc13)C(CC=C(C)C)(OC)C(OC(C)=O)CC2` (stereo not given), for which the Potency result is “inactive”.

Take `O=Cc1cc2ccccc2o1`: the Potency result is “inactive”.

Turning to `COc1ccc(CCN)cc1`, the Potency entry was “inactive”.

As for `C[N+]1([O-])CCC[C@@H]1c1cccnc1` (stereo not given in full), the Potency entry was “inactive”.

For the compound `CCCCCCCC/C=C/CCCOC(C)=O`, the Potency entry is “inactive”.

As to `CC1(C)CCc2c([nH]c3ccccc3c2=O)O1`, the Potency entry was “inactive”.

Turning to `Cn1cccc1-c1cccnc1`, the Potency entry was “inactive”.

`CC(=O)C1CCC2C3CCC4=CC(=O)C=CC4(C)C3C(=O)CC12C` (stereo not given): the Potency result was “inactive”.

As for `COc1cc(CCc2cc(NC(=O)c3ccc(N4C[C@@H](C)N[C@@H](C)C4)cc3)n[nH]2)cc(OC)c1`, the Potency is 43.2 µM (active).

Turning to `C=C(C)[C@@H]1CCC2=CC(=O)C[C@@H](C)[C@]2(C)C1`, the Potency entry is “inactive”.

For `C[C@H]1CC[C@@H]2N(C1)C[C@H]1[C@@H]3C[C@H]4[C@@H](CC(=O)[C@H]5C[C@@H](O)CC[C@@]54C)[C@@H]3CC[C@H]1[C@]2(C)O`, the Potency result was “inactive”.

For the compound `COC(=O)CC1[C@@]2(C)C[C@]34OC5(C)OC6(C7CC(=O)OC(c8ccoc8)[C@]7(C)CCC6(O5)[C@]13C)C(OC(C)=O)[C@]4(OC(C)=O)C2OC(C)=O` (stereo not given in full), the Potency entry was “inactive”.

In the case of `Cc1cc(O)c2c(c1O)C(=O)C(O)=C(O)C2=O`, the Potency entry is “inactive”.

For `CC1=CCC[C@H]2[C@H](C1)C(=O)C[C@@H](C)[C@]2(C)CC/C(=C/CO)CO`, the Potency result was “inactive”.

With `COC1=CC(=O)[C@@]2([C@@H]1O)[C@@H](Cl)C[C@]13C(OC)=C(OC)C(=O)C[C@]21CCN3C`, the Potency result was “inactive”.

As to `CCN(CC)CCNC(=O)c1c(C)[nH]c(C=C2C(=O)Nc3ccc(F)cc32)c1C`, the Potency is 49.8 µM (active).

As for `CCCCOC(=O)C(=O)OCCCC`, the Potency entry is “inactive”.

With `CC1=C(O)C(=O)[C@@H]2O[C@@H]2C1=O`, the Potency entry is “inactive”.

With `C[C@@H]1OC(=O)[C@H]2C[C@H]3CCCC[C@@H]3[C@@H](/C=C/[C@H]3CCC[C@H](C)N3C)[C@@H]12`, the Potency entry is “inactive”.

As for `CN1CCCCC1c1cccnc1` (stereo not given), the Potency entry was “inactive”.

Consider `Cc1ncsc1CCO`, for which the Potency result is “inactive”.

`CCCCCCCCCCCCCC/C(C(=O)O)=C(\C)C(=O)O`: the Potency entry is “inactive”.

Take `Nc1oc2ccccc2c1C(=O)Cc1ccccc1O[C@@H]1O[C@H](CO)[C@@H](O)[C@H](O)[C@H]1O`: the Potency result is “inactive”.

With `c1coc(Cn2cccc2)c1`, the Potency entry was “inactive”.

Turning to `c1cncc(C2CCCN2)c1` (stereo not given), the Potency result was “inactive”.

As for `CN(C)Cc1c[nH]c2ccccc12`, the Potency result was “inactive”.

With `CCN1C[C@]2(COC(=O)c3ccccc3N3C(=O)CC(C)C3=O)CC[C@H](OC)[C@@]34C5C[C@@H]6[C@@H](OC)C[C@@](O)(C5[C@H]6OC)[C@](O)([C@@H](OC)C23)[C@@H]14` (stereo not given in full), the Potency entry was “inactive”.

On to `CC(C)(O)[C@H](O)Cc1cc2ccc(=O)oc2cc1O[C@@H]1O[C@H](CO)[C@@H](O)[C@H](O)[C@H]1O`, for which the Potency result was “inactive”.

Consider `CC(=O)OCCC(C)C`, for which the Potency entry is “inactive”.

In the case of `O=C1O/C(=C\c2ccc(O)cc2)C(O)=C1c1ccc(O)cc1`, the Potency result was “inactive”.

For the compound `COc1cc2nc3occc3c(OC)c2cc1OC`, the Potency entry is “inactive”.

For the compound `CN(CCCC(=O)c1cccnc1)N=O`, the Potency entry is “inactive”.

Regarding `C[C@@H]1[C@H]2[C@@H](O[C@@H]3O[C@H](CO)[C@@H](O)[C@H](O)[C@H]3O)OC=C(C(=O)O)[C@H]2C[C@@H]1O`, the Potency result is “inactive”.

Take `CC(=O)OCC1=C(C(=O)[O-])N2C(=O)[C@@H](NC(=O)CCC[C@@H](N)C(=O)[O-])[C@H]2SC1.[Zn+2]`: the Potency result was “inactive”.

As to `O=C(O)c1cccc(Br)c1`, the Potency result is “inactive”.

The next assay deals with Nucleoprotein (Lymphocytic choriomeningitis virus (strain Armstrong)) (UniProt P09992). Description: qHTS for Inhibitors of the Functional Ribonucleoprotein Complex (vRNP) of Lymphocytic Choriomeningitis Arenaviruses (LCMV): LCMV Primary Screen - GLuc reporter signal (AID 1347086). Note: nearly all actives have a fitted effect of over 70% in size. The following applies: LCMV minigenome vRNP cell assay, Gaussia luciferase reporter; series mostly up to 57.5 µM.
Nucleoprotein (Lymphocytic choriomeningitis virus (strain Armstrong)), sequence (P09992 whole entry, looked up): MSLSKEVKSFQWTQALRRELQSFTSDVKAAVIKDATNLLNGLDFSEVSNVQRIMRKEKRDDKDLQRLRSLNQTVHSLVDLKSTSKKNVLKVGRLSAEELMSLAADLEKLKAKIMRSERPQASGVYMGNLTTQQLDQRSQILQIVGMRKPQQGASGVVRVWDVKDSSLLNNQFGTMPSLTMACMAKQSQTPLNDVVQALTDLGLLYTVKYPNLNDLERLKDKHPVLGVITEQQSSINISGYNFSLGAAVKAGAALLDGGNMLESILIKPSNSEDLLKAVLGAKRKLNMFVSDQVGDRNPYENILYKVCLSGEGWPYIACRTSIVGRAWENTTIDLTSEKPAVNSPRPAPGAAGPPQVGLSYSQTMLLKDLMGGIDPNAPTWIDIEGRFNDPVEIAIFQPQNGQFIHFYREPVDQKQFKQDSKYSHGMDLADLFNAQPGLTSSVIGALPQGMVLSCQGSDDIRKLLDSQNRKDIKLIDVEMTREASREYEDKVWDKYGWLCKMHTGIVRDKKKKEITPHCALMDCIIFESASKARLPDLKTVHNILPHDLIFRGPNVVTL
Regarding `CC(C)CC(=O)O`, the Potency result was “inactive”.

For `CC(O)[C@H]1CC[C@H]2[C@@H]3CC[C@H]4C[C@@H](O)CC[C@]4(C)[C@H]3C(=O)C[C@]12C` (stereo not given in full), the Potency entry was “inactive”.

Take `C=C1C[C@H](O)[C@@H]2[C@H](OC(=O)[C@H]2C)[C@H]2[C@H](C)[C@@H](O)C[C@@H]12`: the Potency entry is “inactive”.

Turning to `COc1ccc2[nH]c3c(c2c1)CCNC3C` (stereo not given), the Potency entry was “inactive”.

As to `CCCCC(C)/C=C(C)/C=C(\C)C(=O)NC1=CC(O)(/C=C/C=C/C=C/C(=O)NC2=C(O)CCC2=O)C2OC2C1=O` (stereo not given), the Potency result is “inactive”.

`COc1c2c(nc3occc13)C(CC=C(C)C)(OC)C(OC(C)=O)CC2` (stereo not given): the Potency entry was “inactive”.

With `O=Cc1cc2ccccc2o1`, the Potency entry was “inactive”.

Regarding `COc1ccc(CCN)cc1`, the Potency entry is “inactive”.

With `C[N+]1([O-])CCC[C@@H]1c1cccnc1` (stereo not given in full), the Potency entry is “inactive”.

Consider `CCCCCCCC/C=C/CCCOC(C)=O`, for which the Potency entry was “inactive”.

Regarding `CC1(C)CCc2c([nH]c3ccccc3c2=O)O1`, the Potency result is “inactive”.

In the case of `Cn1cccc1-c1cccnc1`, the Potency result is “inactive”.

On to `CC(=O)C1CCC2C3CCC4=CC(=O)C=CC4(C)C3C(=O)CC12C` (stereo not given), for which the Potency result is “inactive”.

In the case of `COc1cc(CCc2cc(NC(=O)c3ccc(N4C[C@@H](C)N[C@@H](C)C4)cc3)n[nH]2)cc(OC)c1`, the Potency result is “inactive”.

Regarding `C=C(C)[C@@H]1CCC2=CC(=O)C[C@@H](C)[C@]2(C)C1`, the Potency entry was “inactive”.

Turning to `C[C@H]1CC[C@@H]2N(C1)C[C@H]1[C@@H]3C[C@H]4[C@@H](CC(=O)[C@H]5C[C@@H](O)CC[C@@]54C)[C@@H]3CC[C@H]1[C@]2(C)O`, the Potency result was “inactive”.

Consider `COC(=O)CC1[C@@]2(C)C[C@]34OC5(C)OC6(C7CC(=O)OC(c8ccoc8)[C@]7(C)CCC6(O5)[C@]13C)C(OC(C)=O)[C@]4(OC(C)=O)C2OC(C)=O` (stereo not given in full), for which the Potency entry is “inactive”.

Take `Cc1cc(O)c2c(c1O)C(=O)C(O)=C(O)C2=O`: the Potency entry was “inactive”.

`CC1=CCC[C@H]2[C@H](C1)C(=O)C[C@@H](C)[C@]2(C)CC/C(=C/CO)CO`: the Potency entry was “inactive”.

For `COC1=CC(=O)[C@@]2([C@@H]1O)[C@@H](Cl)C[C@]13C(OC)=C(OC)C(=O)C[C@]21CCN3C`, the Potency result is “inactive”.

With `CCN(CC)CCNC(=O)c1c(C)[nH]c(C=C2C(=O)Nc3ccc(F)cc32)c1C`, the Potency is 44.4 µM (active).

Turning to `CCCCOC(=O)C(=O)OCCCC`, the Potency entry is “inactive”.

On to `CC1=C(O)C(=O)[C@@H]2O[C@@H]2C1=O`, for which the Potency entry is “inactive”.

As to `C[C@@H]1OC(=O)[C@H]2C[C@H]3CCCC[C@@H]3[C@@H](/C=C/[C@H]3CCC[C@H](C)N3C)[C@@H]12`, the Potency entry is “inactive”.

On to `CN1CCCCC1c1cccnc1` (stereo not given), for which the Potency entry was “inactive”.

On to `Cc1ncsc1CCO`, for which the Potency entry is “inactive”.

On to `CCCCCCCCCCCCCC/C(C(=O)O)=C(\C)C(=O)O`, for which the Potency entry is “inactive”.

With `Nc1oc2ccccc2c1C(=O)Cc1ccccc1O[C@@H]1O[C@H](CO)[C@@H](O)[C@H](O)[C@H]1O`, the Potency entry was “inactive”.

Take `c1coc(Cn2cccc2)c1`: the Potency entry is “inactive”.

As for `c1cncc(C2CCCN2)c1` (stereo not given), the Potency result is “inactive”.

`CN(C)Cc1c[nH]c2ccccc12`: the Potency entry is “inactive”.

Regarding `CCN1C[C@]2(COC(=O)c3ccccc3N3C(=O)CC(C)C3=O)CC[C@H](OC)[C@@]34C5C[C@@H]6[C@@H](OC)C[C@@](O)(C5[C@H]6OC)[C@](O)([C@@H](OC)C23)[C@@H]14` (stereo not given in full), the Potency entry was “inactive”.

As for `CC(C)(O)[C@H](O)Cc1cc2ccc(=O)oc2cc1O[C@@H]1O[C@H](CO)[C@@H](O)[C@H](O)[C@H]1O`, the Potency entry is “inactive”.

As for `CC(=O)OCCC(C)C`, the Potency result is “inactive”.

As to `O=C1O/C(=C\c2ccc(O)cc2)C(O)=C1c1ccc(O)cc1`, the Potency entry was “inactive”.

For the compound `COc1cc2nc3occc3c(OC)c2cc1OC`, the Potency entry is “inactive”.

For `CN(CCCC(=O)c1cccnc1)N=O`, the Potency entry was “inactive”.

On to `C[C@@H]1[C@H]2[C@@H](O[C@@H]3O[C@H](CO)[C@@H](O)[C@H](O)[C@H]3O)OC=C(C(=O)O)[C@H]2C[C@@H]1O`, for which the Potency entry was “inactive”.

As for `CC(=O)OCC1=C(C(=O)[O-])N2C(=O)[C@@H](NC(=O)CCC[C@@H](N)C(=O)[O-])[C@H]2SC1.[Zn+2]`, the Potency result was “inactive”.

Turning to `O=C(O)c1cccc(Br)c1`, the Potency entry was “inactive”.
